Data published in PubChem BioAssay.
Values joined by “and” are separate entries in the source; they are usually repeats but may differ in a detail not shown here. Identical values can stand only once. A number with no mark means an inactive call. Active and inactive are the calls of the source.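 How the source made its calls, unless noted: active means inhibition above 50%; inactive means the rest.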

Test: antimalarial activity against Dd2 strain (AID 2302;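 active means growth inhibition above 50% at the single 2 µM test dose, taken to imply half-maximal potency below 2 µM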;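 further: 0% = DMSO untreated growth and 100% = chloroquine plus artemisinin killed control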)
Conditions: P. falciparum Dd2 in RBCs, LDH growth readout, 72 h; at 2 µM; hits give high values
COc1ccc2nccc([C@@H](O)CN3CCC(NCc4ccc5nnsc5c4)CC3)c2c1 gave a growth inhibition of 0%.
With CC(C)(C)C1CCc2nc(N)nc(N)c2C1 (configuration not stated) the growth inhibition was 38%.
In the case of CCN(CC)C(=NCCCCCCN=C(NC(N)=NCc1cccc(Cl)c1)N(CC)CC)NC(N)=NCc1cccc(Cl)c1, the growth inhibition is reported as 99% (active).
In the case of O=C(NC1CC1)c1cnc(N2CCCC(c3ccccc3)C2)c(Cl)c1 (configuration not stated), the growth inhibition is reported as 94% (active).
Work on Cc1cc(NCCC(=O)NCCc2ccccc2)nc(NCCc2ccc(F)cc2)n1 yielded a growth inhibition of 7%.
For CC1(CCc2ccccc2)N=C(N)N=C(N)C1c1ccc(Cl)c(Cl)c1 (configuration not stated), the growth inhibition was 39%.
For Cn1nccc1C(=O)NCCNCc1ccc(-c2ccc(-c3nc4ccc(C(F)(F)F)cc4[nH]3)cc2)cc1, the growth inhibition was 99% (active).
With O=C(Nc1ccc(CN2CCN(S(=O)(=O)c3ccc(Cl)s3)CC2)cc1)c1cccs1 the growth inhibition was 87% (active).
For CS(=O)(=O)c1ccc(CNCc2cccc(-c3cccc(-c4nc5ccc(F)cc5[nH]4)c3)c2)cc1, the growth inhibition was 84% (active).
For O=C(Cc1cnc[nH]1)Nc1ccc(-c2cccc(-c3nc4ccc(F)cc4[nH]3)c2)cc1, the growth inhibition was 70% (active).
With CC(C)(C)OC(=O)N(Cc1cc(-n2nnnc2C(F)(F)F)ccc1O)[C@H]1CCCN(C(=O)OC(C)(C)C)[C@H]1c1ccccc1 the growth inhibition was 66% (active).
With Cc1ccc(NCc2cccc(F)c2)cc1S(=O)(=O)N[C@@H]1CCN(C#N)C1 the growth inhibition was 83% (active).
With Fc1ccc2ncc(Cl)c(CCN3CCC(NCc4cc5c(cn4)OCCO5)CC3)c2c1 the growth inhibition was 20%.
For O=C(NCC1CCN(Cc2ccc(F)cc2)C1)c1cc(-c2cccc(C(F)(F)F)c2)cs1 (configuration not stated), the growth inhibition was 18%.
In the case of CN(C)CCOc1cc(NC(=O)Nc2ccc(-c3ccncc3)c(C(F)(F)F)c2)ccc1Cl, the growth inhibition is reported as 79% (active).
For CCCCCCCc1ccc(-c2c(C)[nH]c(C)c(Cl)c2=O)cn1, the growth inhibition was 96% (active).
With COc1ccc(CNCc2ccc(F)cc2)cc1-c1ccc(OC)c(S(=O)(=O)NCCN2CCCC2)c1 the growth inhibition was 88% (active).
Compound c1ccc(COc2ccc(C3CCCCC3)cc2)nc1 has a growth inhibition of 1%.
In the case of O=C(Nc1cccc(-c2ccc(-c3nc4ccc(F)cc4[nH]3)cc2)c1)c1cccnc1, the growth inhibition is reported as 92% (active).
With O=C(Cn1cc(C=C2SC(=NC3CCCC3)N(C3CCCC3)C2=O)c2ccccc21)N1CCCC1 the growth inhibition was 100% (active).
In the case of O=C(/C=C/c1ccc(Cl)c(Cl)c1)NC1CCN(CCCNC(=O)c2cccc(Cl)c2)CC1, the growth inhibition is reported as 28%.
Compound CCNc1cc(C(=O)N[C@@H](Cc2ccccc2)[C@H](O)CNCCc2ccccc2)cc(N2CCCC2=O)c1 has a growth inhibition of 46%.
In the case of CC(CCc1ccccc1)NCC(O)c1ccc2c(c1)S(=O)(=O)c1ccccc1N2 (configuration not stated), the growth inhibition is reported as 4%.
For Cc1cc(OCc2ccncc2)cc2c1C(=O)CC(C)(C)O2, the growth inhibition was 0%.
COc1ccc2ncc(F)c(CCN3CC[C@H](NCc4cc5c(s4)CCCN5)[C@H](O)C3)c2n1 showed a growth inhibition of 16%.
With CNCCNCc1ccc(-c2cccc(-c3nc4ccc(C(F)(F)F)cc4[nH]3)c2)cc1 the growth inhibition was 77% (active).
In the case of CN1CCC(C(=O)Nc2cccc(-c3ccc(-c4nc5ccc(C(F)(F)F)cc5[nH]4)s3)c2)CC1, the growth inhibition is reported as 95% (active).

Test: HepG2 cytotoxicity, primary screen, cytotoxicity control for P. falciparum antimalarial project, cell-based, ATP luminescence (AID 2303);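 further: 0% = DMSO wells and 100% = digitonin-killed cells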
Conditions: HepG2 viability, 24-48 h, at 10 µM, hits give high values
In the case of Cc1cc(C2CCN(CCCCNC(=O)c3ccc(NC(=O)c4ccc(Cl)cc4)cc3)CC2)c(C)cc1OCc1cccnc1, the inhibition is reported as 39%.
Compound CN1CCCN(Cc2ccc(-c3cccc(NC(=O)c4ccc(F)cc4)c3)cc2)CC1 has an inhibition of 29%.
In the case of CCCS(=O)(=O)N1CCC(CO)(Cc2ccccc2C(F)(F)F)CC1, the inhibition is reported as -1%.
Compound Oc1ccc(CCNc2nc(NCCCOc3ccccc3-c3ccc(F)cc3)nc(N3CCNCC3)n2)cc1 has an inhibition of 30%.
In the case of O=C(Nc1cccc(-c2cccc(-c3nc4ccccc4[nH]3)c2)c1)N[C@@H]1C[C@H]1c1ccccc1, the inhibition is reported as 40% and 8%.
For O=C(Nc1ccc(-c2cccc(-c3nc4ccc(C(F)(F)F)cc4[nH]3)c2)cc1)c1cccnc1, the inhibition was 74% (active).
Work on COc1ccc(Cl)cc1S(=O)(=O)Nc1cccc(CCN2CCC(N3CCCCC3)CC2)c1 yielded an inhibition of 33%.
In the case of COc1ccc(-n2ccnc2SCC(=O)Nc2cc(C)ccc2C)c(OC)c1, the inhibition is reported as 2%.
Work on O=S(=O)(NCCN1CCCC1)c1cccc(-c2ccccc2CNC2Cc3ccccc3C2)c1 yielded an inhibition of 35%.
In the case of CCOC(=O)C(C)(C)Oc1ccc(C(=C2CC(C)(C)CC(C)(C)C2)c2ccc(O)cc2)cc1, the inhibition is reported as -3%.
Cc1nc(-c2ccc(-c3ccc(NC(=O)c4coc5ccc(N6C[C@@H](C)N[C@@H](C)C6)cc45)cc3)c(C)c2)no1 gave an inhibition of 1%.
Work on c1ccc(Oc2ccc(Nc3ccnc4cc(-c5ccc(CN6CCOCC6)o5)ccc34)cc2)nc1 yielded an inhibition of 5%.
With COc1ccc2nc(C)cc(NN=Cc3ccccc3Cl)c2c1 the inhibition was 0%.
COc1ccc2nccc([C@@H](O)CN3CCC(NCc4ccc5nnsc5c4)CC3)c2c1 gave an inhibition of 16%.
For CC(C)(C)C1CCc2nc(N)nc(N)c2C1 (configuration not stated), the inhibition was 69% (active).
Work on CCN(CC)C(=NCCCCCCN=C(NC(N)=NCc1cccc(Cl)c1)N(CC)CC)NC(N)=NCc1cccc(Cl)c1 yielded an inhibition of 17%.
O=C(NC1CC1)c1cnc(N2CCCC(c3ccccc3)C2)c(Cl)c1 (configuration not stated) gave an inhibition of 6%.
Compound Cc1cc(NCCC(=O)NCCc2ccccc2)nc(NCCc2ccc(F)cc2)n1 has an inhibition of 0%.
For CC1(CCc2ccccc2)N=C(N)N=C(N)C1c1ccc(Cl)c(Cl)c1 (configuration not stated), the inhibition was 19%.
Cn1nccc1C(=O)NCCNCc1ccc(-c2ccc(-c3nc4ccc(C(F)(F)F)cc4[nH]3)cc2)cc1 gave an inhibition of 35%.
O=C(Nc1ccc(CN2CCN(S(=O)(=O)c3ccc(Cl)s3)CC2)cc1)c1cccs1 gave an inhibition of 14%.
With CS(=O)(=O)c1ccc(CNCc2cccc(-c3cccc(-c4nc5ccc(F)cc5[nH]4)c3)c2)cc1 the inhibition was 11%.
With O=C(Cc1cnc[nH]1)Nc1ccc(-c2cccc(-c3nc4ccc(F)cc4[nH]3)c2)cc1 the inhibition was 28%.
Compound CC(C)(C)OC(=O)N(Cc1cc(-n2nnnc2C(F)(F)F)ccc1O)[C@H]1CCCN(C(=O)OC(C)(C)C)[C@H]1c1ccccc1 has an inhibition of 14%.
With Cc1ccc(NCc2cccc(F)c2)cc1S(=O)(=O)N[C@@H]1CCN(C#N)C1 the inhibition was 13%.
Compound Fc1ccc2ncc(Cl)c(CCN3CCC(NCc4cc5c(cn4)OCCO5)CC3)c2c1 has an inhibition of 24%.
Work on O=C(NCC1CCN(Cc2ccc(F)cc2)C1)c1cc(-c2cccc(C(F)(F)F)c2)cs1 (configuration not stated) yielded an inhibition of 38%.
CN(C)CCOc1cc(NC(=O)Nc2ccc(-c3ccncc3)c(C(F)(F)F)c2)ccc1Cl showed an inhibition of 36%.
Work on CCCCCCCc1ccc(-c2c(C)[nH]c(C)c(Cl)c2=O)cn1 yielded an inhibition of -4%.
Work on COc1ccc(CNCc2ccc(F)cc2)cc1-c1ccc(OC)c(S(=O)(=O)NCCN2CCCC2)c1 yielded an inhibition of 24%.
For c1ccc(COc2ccc(C3CCCCC3)cc2)nc1, the inhibition was 0%.
Compound O=C(Nc1cccc(-c2ccc(-c3nc4ccc(F)cc4[nH]3)cc2)c1)c1cccnc1 has an inhibition of 27%.
For O=C(Cn1cc(C=C2SC(=NC3CCCC3)N(C3CCCC3)C2=O)c2ccccc21)N1CCCC1, the inhibition was 5%.
O=C(/C=C/c1ccc(Cl)c(Cl)c1)NC1CCN(CCCNC(=O)c2cccc(Cl)c2)CC1 gave an inhibition of 36%.
CCNc1cc(C(=O)N[C@@H](Cc2ccccc2)[C@H](O)CNCCc2ccccc2)cc(N2CCCC2=O)c1 showed an inhibition of -4%.
For CC(CCc1ccccc1)NCC(O)c1ccc2c(c1)S(=O)(=O)c1ccccc1N2 (configuration not stated), the inhibition was 17%.
Cc1cc(OCc2ccncc2)cc2c1C(=O)CC(C)(C)O2 showed an inhibition of -5%.
Work on COc1ccc2ncc(F)c(CCN3CC[C@H](NCc4cc5c(s4)CCCN5)[C@H](O)C3)c2n1 yielded an inhibition of 2%.
In the case of CNCCNCc1ccc(-c2cccc(-c3nc4ccc(C(F)(F)F)cc4[nH]3)c2)cc1, the inhibition is reported as 27%.
Work on CN1CCC(C(=O)Nc2cccc(-c3ccc(-c4nc5ccc(C(F)(F)F)cc5[nH]4)s3)c2)CC1 yielded an inhibition of 29%.
